Laboratory results reported in PubChem BioAssay AID1458 (National Center for Advancing Translational Sciences (NCATS), 2008).
The campaign covered roughly 210,000 compounds. About 5,900 (2.8%) were called active. Not shown: some 5% with an inconclusive outcome. The sample holds actives, similar compounds and a random draw of the others, so the mix is not that of the screen. Calls follow the shape of the dose curve; as a rule, active = well fitted activation curve with a large enough effect; inconclusive = small, poorly fitted or top-dose-only effect; inactive = no such curve, though single readings can be large or run the other way.

Test: qHTS Assay for Enhancers of SMN2 Splice Variant Expression; also: nearly all actives have a fitted effect of over 55% in size; as to activity change, positive = activation: % of control where 0% means no effect
Settings: HEK293 SMN2-luciferase splicing reporter, luminescence, 30-36 h; series mostly up to 46.1 µM; activity change, positive = activation: at the top concentration
How it was run: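 HEK293 cells carry an SMN2 minigene-luciferase reporter in which exon 7 inclusion puts luciferase in frame. Cells were seeded at 2000 cells/well, attached for 10-12 hours, then exposed to compounds for 30-36 hours at 37C before ONE-Glo luminescence.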
Potency is read from the fitted curve at half-maximal effect.

Activity change, positive = activation, inactive:
CCN(CC)S(=O)(=O)c1ccc2c(c1)c(=O)c(C(=O)N1CCN(c3cccc(Cl)c3)CC1)cn2C -7.2%
CCS(=O)(=O)C1=NSC2=NC(=O)/C(=C\c3cc(C)n(-c4cccc(OC)c4)c3C)C(=N)N21 5.92%
O=C(NCCc1ccccc1)c1ccc(OCCOc2ccccc2)cc1 -1.13%
O=C(Nc1cc(C(F)(F)F)ccc1Cl)c1cc2nc(-c3ccc4c(c3)OCO4)cc(C(F)(F)F)n2n1 -0.044%
O=C(Nc1ccc2oc(-c3ccc(O)c(Br)c3)nc2c1)c1cc2ccccc2o1 1.87%
COc1ccc(-c2c(C)nn3c(N4CCC(C(=O)NCCC(C)C)CC4)cc(C)nc23)cc1OC -0.433%
COc1ccc(NC(=O)C(=O)NCc2ccco2)cc1 0.617%
Cc1ccc(-c2cc(C(=O)NCc3cn(C)nc3C)c3cc(Br)ccc3n2)cc1 21.7%
CC(=O)c1cccc(NC(=O)Nc2ccc(C)cc2)c1 -13.7%
COc1ccc(C2=CC(c3ccccc3Cl)n3nc(-c4ccc(Cl)cc4)nc3N2)cc1 (configuration not stated) -13%
CCS(=O)(=O)c1ccc2oc(SCC(=O)N3c4ccccc4CC3C)nc2c1 (configuration not stated) -17.6%
Cc1noc(/C=C/N(C)C)c1S(=O)(=O)N1CCCC(C(=O)Nc2cccc(F)c2)C1 (configuration not stated) 11.2%
O=C(Nc1cccc(-c2nc3ncccc3o2)c1)c1ccco1 -8.65%
COc1ccc(-c2nc(CCNC(=O)c3ccc(Br)o3)cs2)cc1 -57.5%
Cc1c(C=O)n(C)n(-c2ccccc2)c1=O 22.8%
CCOc1ccc(CCNC(=O)Cn2nc(CC)n3c(cc4sc(CC)cc43)c2=O)cc1OCC -6.23%
CC(C)CC(NS(=O)(=O)c1ccc2c(c1)oc(=O)n2C)C(=O)NCc1ccccc1Cl (configuration not stated) 4.01%
COc1ccc(-c2cc(-c3ccc(F)cc3)nc3c2COc2ccccc2-3)cc1 0.862%
CC(=O)Nc1ccn(Cc2c(F)cccc2Cl)n1 1.25%
CC(C)C(=O)Nc1cccc(NC(=O)c2ccc([N+](=O)[O-])cc2Cl)c1 -4.89%
C=C1O[C@@](CO)(n2cnc3c(N)ncnc32)[C@H](O)[C@@H]1O -7.24%
O=C(CCS(=O)(=O)c1cccc2nsnc12)N1CCN(c2ccccc2F)CC1 -8.49%
COc1ccc(Cl)cc1-n1c(CCC(=O)O)ccc1-c1ccc(C)cc1 -4.16%
Fc1ccc2c(c1)C(c1cccnc1)=NNC(c1cccs1)=N2 -11.3%
CCOc1ccc(C(=O)/C=C/c2cn(CC(O)CN3CCCCCC3)c3ccccc23)cc1 (configuration not stated) -12.8%
Cc1ccc(-c2cn3cc(C)ccc3n2)cc1 -85.6%
CCCC12CN3CC(CCC)(CN(C1)C3c1c[nH]c3ccc(OC)cc13)C2=O (configuration not stated) -5.47%
CCOC(=O)c1c(NC(=O)Cc2coc3ccc(CC)cc23)sc2c1CCC2 -0.233%
CC1=C(C(=O)OCc2ccc(C)cc2)C(c2c(Cl)cccc2Cl)CC(=O)N1 (configuration not stated) 1.93%
Cc1cccc(N2CCN(C3=C(c4ccccc4)C(=O)c4ccccc43)CC2)c1C 1.91%
CC(C)c1ccc2oc(-c3cc(NC(=O)c4cccs4)ccc3Cl)nc2c1 -26.1%
O=C(NCc1ccccn1)c1c(O)c2c([nH]c1=O)CCCC2 -17.7%
CCOc1ccc(-c2cc3nc(C4CCN(C(=O)OC(C)(C)C)CC4)c(C(=O)Nc4cccc(CC)c4)cn3n2)cc1 6.72%
CCOC(=O)c1ccccc1NC(=O)CCc1c(C)nc2c(c1C)c(=O)n(C)c(=O)n2C 3.25%
CCN(C(=O)Cn1cc(S(=O)(=O)N2CCN(c3ccccc3F)CC2)c2ccccc2c1=O)c1ccc(C)c(C)c1 7.16%
Cc1ccc(-n2c3nc(=O)[nH]c(=O)c-3cc3c(Cl)cccc32)cc1 1.85%
O=C(Cn1nc(C(F)(F)F)c2c1CCCC2)Nc1ccc(Cl)cc1 -4.3%
COc1ccc(CCNC(=O)Cn2c(=O)n(-c3ccccc3)c(=O)c3c(C)c(C)sc32)cc1OC -5.04%
O=C(Nc1cccnc1)c1ccc2c(c1)OCO2 27.6%
Cc1csc2nc(COc3ccc(NC(=O)COc4ccccc4)cc3)cc(=O)n12 -17.9%
CC(NC(=O)c1cc(-c2ccccc2)on1)c1ccccc1 (configuration not stated) -1.13%
CCOc1ccc(/C=N/Nc2nncc(-c3ccccc3)n2)cc1OC -7.07%
CC(=O)c1c(C)n(S(=O)(=O)c2ccc(Cl)cc2)c2ccc(NS(=O)(=O)c3ccc(Cl)cc3)cc12 -11.3%

Potency, active:
Cc1ccccc1Nc1nc(N)nc(CSc2ccccc2)n1 14.1 µM
COc1cc(/C=N/O)ccc1OCc1ccc([N+](=O)[O-])cc1 14.1 µM
COc1cc(/C=C2/C(=O)ON=C2C)ccc1OCc1cccc(F)c1 12.6 µM
CCNc1nc(-c2cc3ccccc3o2)cs1 3.16 µM
O=C(Nc1ccc2oc(-c3ccccc3F)nc2c1)c1ccco1 11.2 µM
COc1ccc(/C=N/Nc2nc3ccccc3o2)cc1OC 6.31 µM
CN(C)CCN=c1cc(-c2ccccc2)oc2ccc(Cl)cc12 15.8 µM
Cc1ccc2nc(CNC(=O)c3ccccc3)[nH]c2c1 11.2 µM
c1c2c(cc3sc(N4CCCCC4)nc13)OCCO2 0.501 µM
